The supplement of paper PMC8253809
Several values for one entry are separate records, joined by “and”; a condition that tells them apart may be missing. Identical values can stand only once.

What was measured:
Experiment in all cases: growth inhibition (% activity, log2 RLU normalised to DMSO / staurosporine); higher = more growth inhibition
Details in all cases: 33 µM
DIPGX29 = test system: DIPGX29 (H3.3 K27M diffuse intrinsic pontine glioma line)
Procedure, shortened: (§1)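 For each approved drug, the growth-inhibition value is the replicate median of per-plate normalised CellTiter-Glo data. Luminescence was log2-transformed and expressed as % activity between solvent and positive control wells. Drugs were applied in triplicate at a single final concentration of about 33 μM for 7 days at 37 °C, 5% CO2 to pHGG cell lines and H9-derived neural stem cells.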

DIPGX37 = test system: DIPGX37 (H3.3 K27M diffuse intrinsic pontine glioma line)
Procedure, shortened: as §1

DIPGX7 = test system: DIPGX7 (H3.3 K27M diffuse intrinsic pontine glioma line)
Procedure, shortened: as §1

DIPGX9 = test system: DIPGX9 (diffuse intrinsic pontine glioma line)
Procedure, shortened: as §1

HGGX39 = test system: HGGX39 (paediatric high-grade glioma line)
Procedure, shortened: as §1

HGGX6 = test system: HGGX6 (H3.3 G34R paediatric high-grade glioma line)
Procedure, shortened: as §1

HNSC = test system: HNSC
Procedure, shortened: as §1

SUDIPGIV = test system: SUDIPGIV (diffuse intrinsic pontine glioma line)
Procedure, shortened: as §1

SUDIPGVI = test system: SUDIPGVI (diffuse intrinsic pontine glioma line)
Procedure, shortened: as §1

SUDIPGXIII = test system: SUDIPGXIII (diffuse intrinsic pontine glioma line)
Procedure, shortened: as §1

Compound	growth inhibition (DIPGX29)	growth inhibition (DIPGX37)	growth inhibition (DIPGX7)	growth inhibition (DIPGX9)	growth inhibition (HGGX39)	growth inhibition (HGGX6)	growth inhibition (HNSC)	growth inhibition (SUDIPGIV)	growth inhibition (SUDIPGVI)	growth inhibition (SUDIPGXIII)
CNC(=O)c1cc(Oc2ccc(NC(=O)Nc3ccc(Cl)c(C(F)(F)F)c3)c(F)c2)ccn1	4.67%	2.29%	3.66%	2.56%	5.15%	5.99%	39.1%	1.19%	4.32%	59.3%
C[C@H]1c2cccc(O)c2C(=O)C2=C(O)[C@]3(O)C(=O)C(C(N)=O)=C(O)[C@@H](N(C)C)[C@@H]3[C@@H](O)[C@@H]21	0.731%	-0.495%	1.55%	1.62%	6.11%	0.474%	25.5%	10.2%	-0.454%	-2.03%
O=C1CCc2ccc(OCCCCN3CCN(c4cccc(Cl)c4Cl)CC3)cc2N1	4.57%	3.86%	4.16%	4.55%	5.69%	3.13%	22%	4.8%	4.51%	14.8%
CCCCC(CC)CN=C(N)N=C(N)NCCCCCCNC(N)=NC(N)=NCC(CC)CCCC (stereo not given)	57.1%	60.6%	58.2%	57.3%	58.4%	59.5%	67.8%	59.4%	60.2%	69.8%
OCC(CO)N[C@H]1C[C@](O)(CO)[C@@H](O)[C@H](O)[C@H]1O	-0.323%	0.847%	-1.4%	0.186%	0.139%	-0.0513%	-1.53%	-0.574%	0.28%	0.0745%
CN1C2CCCC1CC(NC(=O)c1nn(C)c3ccccc13)C2 (stereo not given)	1.3%	-1.75%	0.448%	1.03%	1.66%	1.21%	1.6%	0.0415%	1.95%	0.965%
Cc1ccc(C(=O)C(C)CN2CCCCC2)cc1 (stereo not given)	0.542%	0.69%	0.522%	0.564%	1.58%	2.83%	-0.193%	-0.938%	-0.166%	0.909%
O=c1oc2c(O)c(O)cc3c(=O)oc4c(O)c(O)cc1c4c23	1.91%	2.55%	2.78%	2.1%	1.54%	-1.49%	-1.26%	-0.815%	-0.974%	1.4%
CN(CCOc1ccc(CC2SC(=O)NC2=O)cc1)c1ccccn1 (stereo not given)	0.694% and -0.307% and -1.83%	3.97% and -0.209% and -2.53%	1.8% and -0.988% and -1.81%	2.03% and 1.11% and 0.786%	1.62% and 0.821% and 0.11%	1.66% and 0.11% and -0.818%	-0.719% and -0.633% and -2.63%	4.42% and -0.944% and -1.21%	1.7% and -0.11% and -0.397%	-15.6% and -1.12%
CCC[C@@H]1C[C@@H](C(=O)N[C@@H]([C@H]2O[C@H](SC)[C@H](O)[C@@H](O)[C@H]2O)[C@H](C)Cl)N(C)C1	1.54% and 0.31%	0.378% and 0.388%	2.54% and -0.297%	-0.222% and -0.00863%	1.92% and 0.31%	0.389% and -3.2%	3.24% and 18.2%	2.02% and 2.11%	2.1% and -0.349%	-1.04% and -3.03%
CO[C@H]1/C=C/O[C@@]2(C)Oc3c(C)c(O)c4c(O)c(c(/C=N/N5CCN(C)CC5)c(O)c4c3C2=O)NC(=O)/C(C)=C\C=C\[C@H](C)[C@H](O)[C@@H](C)[C@@H](O)[C@@H](C)[C@H](OC(C)=O)[C@@H]1C	-0.241%	-0.311%	-0.321%	-1.43%	0.825%	3.31%	-3.9%	-0.0069%	-1.69%	1.7%
C[C@]12CC[C@@H]3c4ccc(O)cc4CC[C@H]3[C@@H]1CC[C@@H]2O	-1.16%	1.54%	-0.611%	-0.154%	0.663%	2.45%	-4.69%	-0.561%	-3.66%	1.49%
CC/C(=C(/CC)c1ccc(O)cc1)c1ccc(O)cc1	-0.353%	0.261%	1.61%	0.802%	-1.26%	-0.016%	-1.62%	0.624%	0.165%	-10.6%
Cc1cn(C2C=CC(CO)O2)c(=O)[nH]c1=O (stereo not given)	0.293%	-1.7%	-0.477%	0.481%	-0.264%	-0.492%	1.41%	-1.27%	1%	0.705%
O=C(c1ccc(OCCN2CCCCC2)cc1)c1c(-c2ccc(O)cc2)sc2cc(O)ccc12	8.18%	-0.349%	22.3%	1.84%	6.41%	7.69%	1.59%	0.509%	-4.3%	2.77%
CCCSc1nc(N[C@@H]2C[C@H]2c2ccc(F)c(F)c2)c2nnn([C@@H]3C[C@H](OCCO)[C@@H](O)[C@H]3O)c2n1	2.23%	3.23%	4.99%	1.97%	5.25%	1.74%	20.6%	3.4%	3.52%	0.841%
Cc1[nH]c(=O)c(C#N)cc1-c1ccncc1	1.05%	4.4%	1.37%	1.64%	3.34%	-0.118%	3.65%	2.63%	4.48%	-1.25%
Cc1cccc(C)c1NC(=O)C1CCCCN1C (stereo not given)	0.788%	0.607%	-0.12%	0.0719%	1.51%	1.22%	-1.45%	-0.501%	1.09%	1.48%
CCCCCCCCCCCCCCCCO	-0.933%	2.94%	1.65%	1.02%	2.94%	-1.64%	11.6%	2.42%	0.249%	1.46%
CCCNC(C)C(=O)Nc1ccccc1C (stereo not given)	-1.66%	0.68%	-1.19%	-0.603%	0.299%	-0.0141%	-2.37%	-1.79%	-0.942%	-0.434%
CCCCCCCCCCCC[N+](C)(C)CCOc1ccccc1	59%	58.8%	53.9%	57.2%	62.1%	56.8%	55.6%	55.7%	63.2%	70.1%
